Assay [1] is described as follows: ATG_E_Box_CIS: Attagene CIS-FACTORIAL HepG2 Assay for human Enhancer Box (E-box) (AID 2282936). Conditions: HepG2 E-box cis-reporter transcription, actives raise or lower the signal. In outline:
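E-box-driven reporter transcripts measured in transiently transfected HepG2 after 24 h exposure: RNA reverse-transcribed, PCR-amplified, fluorescently labelled, digested and resolved by capillary electrophoresis. Gain or loss relative to DMSO.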

Assay [2] is described as follows: ATG_M_61_CIS: Attagene CIS-FACTORIAL HepG2 Assay for M61 Transcription Factor (Internal Marker) (AID 2282937). Conditions: HepG2 Attagene CIS-FACTORIAL M61 internal marker reporter; actives raise or lower the signal. In outline:
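Multiplexed reporter mRNA assay, HepG2 human hepatoma cells, 24 h treatment. Signal: FAM-labelled, HpaI-digested RT-PCR fragments by CE. Fit: bidirectional, baseline DMSO.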

Assay [3] in a line: ATG_M_19_CIS: Attagene CIS-FACTORIAL HepG2 Assay for M19 Transcription Factor (Internal Marker) (AID 2282939). The note with it: HepG2 Attagene CIS-FACTORIAL M19 internal marker reporter; actives raise or lower the signal. In outline: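 Internal marker readout, fitted in both directions against DMSO, from HepG2 cells carrying transfected cis-element reporter constructs; RT-PCR and capillary electrophoresis of reporter mRNA after 24 h exposure.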

Assay [4] is described as follows: ATG_ERE_CIS: Attagene CIS-FACTORIAL HepG2 Assay for Estrogen Response Element (ERE) (AID 2282940). Conditions: HepG2 ERE cis-reporter, Attagene RNA transcript; actives raise or lower the signal. In outline: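 After 24 h compound treatment, RNA from transfected HepG2 cells was reverse-transcribed, reporter cDNA PCR-amplified, FAM-labelled, HpaI-cut and resolved by capillary electrophoresis. ERE-driven cis reporter transcripts reflect endogenous factors; gain or loss scored against DMSO.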

Assay [5] in a line: ATG_Ets_CIS: Attagene CIS-FACTORIAL HepG2 Assay for human Erythroblast Transformation Specific (ETS) (AID 2282941). The note with it: HepG2 ETS cis-reporter transcription, actives raise or lower the signal. In outline:
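Bidirectional fit versus DMSO of reporter mRNA signal, detected by RT-PCR and capillary electrophoresis in HepG2 cells transiently transfected with cis-element reporters and dosed 24 h.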

The target in assay [6] is Hepatocyte nuclear factor 3-beta (Homo sapiens) (UniProt Q9Y261). As to the kind of experiment: ATG_FoxA2_CIS: Attagene CIS-FACTORIAL HepG2 Assay for human Forkhead box A2 (FOXA2) (AID 2282942). The note with it: HepG2 cis-reporter transcription factor activity, 24 h; actives raise or lower the signal. In outline: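 Multiplexed cis-element reporter assay in transiently transfected HepG2. Twenty-four hours post-dosing, RNA was reverse-transcribed, amplified, FAM-labelled, HpaI-digested and separated by CE. Activity gain or loss relative to DMSO.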
Sequence of Hepatocyte nuclear factor 3-beta (Homo sapiens) (Q9Y261 whole entry, looked up): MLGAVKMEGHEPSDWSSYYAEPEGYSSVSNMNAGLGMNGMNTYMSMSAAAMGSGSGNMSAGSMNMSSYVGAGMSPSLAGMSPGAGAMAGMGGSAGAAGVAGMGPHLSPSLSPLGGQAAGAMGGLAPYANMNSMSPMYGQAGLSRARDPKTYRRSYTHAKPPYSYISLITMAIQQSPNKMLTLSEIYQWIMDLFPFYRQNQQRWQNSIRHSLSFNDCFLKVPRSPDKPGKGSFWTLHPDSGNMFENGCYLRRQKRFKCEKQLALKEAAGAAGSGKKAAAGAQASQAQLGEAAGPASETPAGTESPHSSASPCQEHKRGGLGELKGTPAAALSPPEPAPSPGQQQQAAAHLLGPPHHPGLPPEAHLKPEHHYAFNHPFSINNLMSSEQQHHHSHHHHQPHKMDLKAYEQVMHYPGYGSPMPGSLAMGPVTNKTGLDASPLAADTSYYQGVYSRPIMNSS

Assay [7] can be described thus: ATG_FoxO_CIS: Attagene CIS-FACTORIAL HepG2 Assay for human Forkhead box O (FoxO) (AID 2282943). The note with it: HepG2 Attagene cis-reporter, FoxO element, mRNA; actives raise or lower the signal. In outline:
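Endogenous transcription factor activity read from multiplexed cis-promoter reporter transcripts in transiently transfected HepG2, 24 h after dosing. Reporter RNA measured via RT-PCR plus capillary electrophoresis of FAM-labeled products; gain or loss relative to DMSO.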

A short description of assay [8]: ATG_GATA_CIS: Attagene CIS-FACTORIAL HepG2 Assay for human GATA Binding Protein (AID 2282944). The note with it: HepG2 GATA cis-element reporter, Attagene multiplex mRNA; actives raise or lower the signal. In outline: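 Reporter transcripts from a GATA cis-regulated unit, among multiplexed reporters in transfected HepG2 cells, were measured by RT-PCR with capillary electrophoresis after 24 h dosing. Induction or loss scored relative to DMSO.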

The nature of assay [9]: ATG_GLI_CIS: Attagene CIS-FACTORIAL HepG2 Assay for human Zinc Finger Protein GLI1 (AID 2282945). Conditions: HepG2, Attagene cis-factorial reporter mRNA, GLI element; actives raise or lower the signal. In outline: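 Bidirectional curve fits relative to DMSO, using reporter mRNA levels from RT-PCR plus capillary electrophoresis. Cells were HepG2 transiently carrying cis-regulated reporter constructs, harvested 24 h after dosing.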

Assay [10] is described as follows: ATG_EGR_CIS: Attagene CIS-FACTORIAL HepG2 Assay for human Early Growth Response 1 (EGR1) (AID 2282938). The note with it: HepG2 Attagene CIS-FACTORIAL EGR reporter mRNA; actives raise or lower the signal. In outline:
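Multiplexed cis-reporter system in human hepatoma HepG2 cells, transiently transfected. Cells are dosed for 24 h; reporter transcripts are amplified, fluorescently tagged and sized by capillary electrophoresis, with DMSO as negative control.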

The structures appear in SMILES notation. Active and inactive are the calls of the source. The calls were made as follows: active = hit-call score of the fitted dose curve at least 0.9, where 1 is the maximum; inactive = score below 0.9.

For the compound `Cc1ccc(S(=O)(=O)O)cc1C`, the result in [1], in [2], in assay [3], in [4], in assay [5] and in assay [6] was inactive. Further, the call in [7], in assay [8] and in [9] was inactive.
Consider `Nc1ccc(Nc2ccccc2)cc1`, for which the outcome in [1], in assay [2], in assay [10], in [5], in assay [6] and in assay [7] was inactive. Also, the result in [8] and in assay [9] was inactive. For the same compound, the AC50 in assay [4] was 35.1 µM (active).
For `O=C(O)c1cccc(Oc2ccccc2)c1`, the result in [1], in [2], in assay [3], in assay [4], in assay [5] and in assay [6] was inactive. The compound was classed as inactive in assay [7], in [8] and in [9].
As for `CC1(C)C(=O)N(Br)C(=O)N1Br`, the result in assay [1], in assay [2], in assay [10], in assay [5], in [6] and in [7] was inactive. For the same compound, the result in assay [8] and in assay [9] was inactive.
For `CC(C)=CCC/C(C)=C/CO`, the result in assay [1], in assay [2], in assay [10], in [5], in assay [6] and in assay [7] was inactive. Moreover, the call in assay [8] and in assay [9] was inactive.
Turning to `CCn1nc(Cc2ccccc2)cc1C1CCN(C[C@H]2C[C@H](N(C)[C@@H](C(=O)O)C(C)C)C[C@@H]2c2cccc(F)c2)CC1`, the concentration at half-maximal activity (AC50) in assay [1] is 79.3 µM (active); in assay [4], 5.55 µM (active). Besides, the call in [2], in assay [3], in [5], in assay [6], in assay [7] and in assay [8] was inactive. Besides, the result in assay [9] was inactive.
With `CC(=O)OC[C@H]1O[C@@](COC(C)=O)(O[C@H]2O[C@H](COC(C)=O)[C@@H](OC(C)=O)[C@H](OC(C)=O)[C@H]2OC(C)=O)[C@@H](OC(C)=O)[C@@H]1OC(C)=O`, the result in assay [1], in assay [2], in assay [3], in assay [5], in assay [6] and in assay [7] was inactive. The outcome in assay [8] and in assay [9] was inactive.
Take `CCc1cc(SCc2sc(-c3ccc(C(F)(F)F)cc3)nc2CN2CCN(c3ccc(OC)cc3)CC2)ccc1OCC(=O)O`: in assay [1], the concentration at half-maximal activity (AC50) is 11 µM (active). Besides, the result in assay [2], in assay [3], in assay [5], in assay [6], in assay [7] and in assay [8] was inactive. The compound was called inactive in assay [9].
Consider `COC(=O)CC(=O)OC`, for which the outcome in assay [1], in assay [2], in assay [10], in assay [4], in [5] and in assay [6] was inactive. Further, the call in assay [7], in assay [8] and in assay [9] was inactive.
Consider `CCCC(=O)OCC`, for which the result in assay [1], in assay [2], in assay [10], in assay [4], in [5] and in assay [6] was inactive. Moreover, the result in [7], in assay [8] and in assay [9] was inactive.
In the case of `O=C(O)CCN(C1(C(=O)NO)CCCC1)S(=O)(=O)c1ccc(Oc2ccc(F)cc2)cc1`, the outcome in assay [1], in [2], in assay [10], in [5], in [6] and in assay [7] was inactive. Further, the outcome in assay [8] and in [9] was inactive.
As to `CCOCCO`, the outcome in [1], in assay [2], in assay [10], in assay [5], in assay [6] and in [7] was inactive. Further, the compound was called inactive in assay [8] and in [9].
Consider `CCOC(=O)c1ccc(C2CCC(NC[C@H](O)COc3ccc(O)c(NS(C)(=O)=O)c3)CC2)cc1` (some centres undefined), for which the result in [1], in assay [2], in assay [5] and in [6] was inactive. For the same compound, the AC50 in assay [10] is 56.8 µM (active); in assay [7], 53.5 µM (active); in assay [8], 48.8 µM (active); in assay [9], 59.6 µM (active).
In the case of `COc1cccc(-c2ccc(/C=C\CN3CCCCCC3)cc2Cl)c1`, the outcome in assay [1], in assay [2], in assay [10], in [4], in assay [5] and in assay [6] was inactive. The compound was classed as inactive in assay [7], in assay [8] and in [9].
With `C=CC(=C)CCC=C(C)C`, the result in assay [1], in [2], in [3], in [4], in assay [5] and in [6] was inactive. Besides, the compound was classed as inactive in assay [7], in assay [8] and in assay [9].
Turning to `O=P(OC(CCl)CCl)(OC(CCl)CCl)OC(CCl)CCl`, the result in assay [1], in [2], in assay [4], in assay [6] and in assay [8] was inactive. Besides, the half-maximal activity concentration (AC50) in assay [3] is 149 µM (active); in assay [5], 156 µM (active); in assay [7], 169 µM (active); in assay [9] it was 145 µM (active).
Consider `CN(C)c1ccc(N=NS(=O)(=O)O)cc1`, for which the outcome in assay [1], in assay [2], in assay [10], in assay [5], in assay [6] and in assay [7] was inactive. For the same compound, the call in assay [8] and in assay [9] was inactive.
On to `Cn1cnc([N+](=O)[O-])c1Sc1ncnc2nc[nH]c12`, for which the outcome in [1], in assay [2], in assay [5], in [6], in assay [7] and in assay [8] was inactive. For the same compound, the call in [9] was inactive. In [4], the AC50 was 29 µM (active).
As to `O=C(O)c1cc(N=Nc2ccc(S(=O)(=O)Nc3ccccn3)cc2)ccc1O`, the outcome in assay [1], in assay [2], in [3], in [5], in assay [6] and in assay [7] was inactive. Further, the compound was classed as inactive in assay [8] and in assay [9].
In the case of `CCN(C(=O)c1cc(C)cc(OC[C@H](C)Nc2ccncc2)c1)C(C)C`, the result in assay [1], in assay [2], in [5], in assay [6], in [7] and in assay [8] was inactive. In assay [9], the result was inactive.
Turning to `Fc1ccccc1[C@@H](F)COC1CCC(Nc2ncnc3[nH]ncc23)CC1` (some centres undefined), the AC50 in [1] was 177 µM (active). For the same compound, the call in assay [2], in assay [3], in [5], in assay [6], in assay [7] and in assay [8] was inactive. For the same compound, the compound was classed as inactive in assay [9].
In the case of `CC[C@H]1CC[C@H](NCc2cc3c(cc2OC)[C@H]2C[C@H]2C(=O)N3C)[C@H](c2ccccc2)N1`, the result in assay [1], in [2], in [4], in assay [6], in assay [8] and in [9] was inactive. The AC50 in [5] and in assay [7] was 100 µM (active) each time.

The record behind these values is PubChem BioAssay (EPA / NIEHS).
